CHO-K1 Ca antag: nonselective inhibitor or artifact in parental CHO-K1 cells. ATP-induced calcium, Fluo-8 fluorescence. inhibition, % at 3 µM. 0.6% of 360,000 active. AID 602250;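 active means inhibition above a per-plate cutoff, the plate's mean sample inhibition plus 3 SD, cut at about 24% in these data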;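 further: 0% = DMSO plus EC80 ATP and 100% = DMSO alone without ATP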
CHO-K1 Ca PAM: nonselective calcium activators in parental CHO-K1 cells, primary screen, counter-screen for M1 PAM project, cell-based, Fluo-8 calcium fluorescence, full deck, 1536-well; activation, % at 3 µM; ATP EC20; 0% at ATP EC20, 100% at ATP max; AID 602247, 2012; 0.02% of 360,000 active;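 active means activation above the run cutoff, the mean activation of all test compounds plus 3 SD, cut at about 40% in these data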;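 further: peak over basal fluorescence ratio in a 140 s read after ATP addition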
CHRM1 agonist: human M1 muscarinic receptor agonists, primary screen, Fluo-8 calcium fluorescence, CHO-K1 cells, HTS. Muscarinic acetylcholine receptor M1 (Homo sapiens), P11229. CHO-K1 hM1, agonist mode; 0% DMSO, 100% acetylcholine EC100. activation, % at 3 µM. 0.33% of 360,000 active. AID 588814, 2011;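 active means activation above the run's mean compound activation plus 3 SD, cut at about 16% in these data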;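 further: peak over basal fluorescence ratio within a 140 s kinetic read after compound addition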
Target sequence (P11229 whole entry, looked up): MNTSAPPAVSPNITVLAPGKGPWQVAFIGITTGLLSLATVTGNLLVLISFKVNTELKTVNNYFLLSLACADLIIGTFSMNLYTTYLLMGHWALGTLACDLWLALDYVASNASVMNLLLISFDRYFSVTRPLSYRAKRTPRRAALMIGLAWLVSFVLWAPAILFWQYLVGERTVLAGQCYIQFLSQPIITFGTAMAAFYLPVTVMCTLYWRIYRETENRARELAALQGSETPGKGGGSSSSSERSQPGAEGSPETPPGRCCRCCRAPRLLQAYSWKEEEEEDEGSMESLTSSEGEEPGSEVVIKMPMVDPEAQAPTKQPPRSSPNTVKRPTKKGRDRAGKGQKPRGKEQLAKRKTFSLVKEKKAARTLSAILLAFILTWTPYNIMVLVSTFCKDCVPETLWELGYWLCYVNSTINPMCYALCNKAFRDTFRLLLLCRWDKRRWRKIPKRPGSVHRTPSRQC
M1 ag parental: counter-screen for M1 agonists: effect in parental CHO-K1 cells. Fluo-8 calcium fluorescence; scaled to maximal ATP response, vehicle zero. AID 602248, 2012. 0.48% of 360,000 active. activation, % at 3 µM; in the data active means activation above about 15%;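 further: untransfected CHO-K1 host cells lacking M1 receptor as counterscreen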
CHRM1 PAM: human M1 muscarinic receptor positive allosteric modulators, primary screen, CHO-K1 cells, Fluo-8 calcium fluorescence, 1536-well; Muscarinic acetylcholine receptor M1 (Homo sapiens), P11229; CHO-K1 hM1, ACh EC20; 0% = ACh EC20, 100% = maximal ACh; activation, % at 3 µM; 0.088% of 360,000 active; AID 588819, 2011; in the data active means activation above about 19%, passing the limit was not always enough
M1 antag: human M1 muscarinic receptor antagonists, primary screen, CHO-K1 cells, Fluo-8 calcium fluorescence, 1536-well; 1.3% of 360,000 active; CHO-K1 hM1, ACh EC80 antagonist; AID 588852, 2011; inhibition, % at 3 µM;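 active means percent inhibition above its own plate's cutoff, namely the mean of that plate's compound wells plus 3 SD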;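 further: peak over basal fluorescence ratio during 140 s after agonist addition; 0% = ACh EC80 plus DMSO and 100% = DMSO alone without agonist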
Starred values were filed as active, the others as inactive. A selection: hits, their analogues and other compounds. The true share with any hit is near 2.3%.

SMILES | CHO-K1 Ca antag | CHO-K1 Ca PAM | CHRM1 agonist | M1 ag parental | CHRM1 PAM | M1 antag
O=C(CN1C(=O)COc2ccccc21)NCCN1CCOCC1 | -7.3 | 15.9 | -5.5 | 0.4 | 1.4 | 4.0
COc1ccc(C(=O)C(C)[n+]2ccc(C)c3ccccc32)cc1[N+](=O)[O-] (centres undefined) | 15.8 | -9.3 | -4.1 | 2.5 | -21.8 | 43.4*
CN(C(=O)CCc1ccccc1F)C1CCCN(Cc2ccccc2F)C1 (centres undefined) | -9.4 | 6.3 | -8.7 | 0.1 | -9.5 | 7.5
COC(C#CCCN(C)C)(c1ccccc1)c1ccccc1 | -6.9 | 11.4 | -11.3 | 0.8 | -26.9 | 98.9*
OCC1(Cc2ccc(Cl)cc2)CCN(Cc2ccc(Oc3ncccn3)cc2)CC1 | -11.6 | 9.6 | -13.7 | 1.1 | -32.4 | 44.0*
O=S1(=O)CC(O)C(N2CCCCC2)C1 (centres undefined) | -5.6 | 11.7 | -3.2 | 0.1 | 2.1 | -12.9
COC(=O)C1=C(C)Nc2nc3ccccc3n2C1c1cc(OC)c(OC)c(OC)c1 (centres undefined) | 0.5 | 19.7 | -5.3 | 17.2* | 1.0 | -8.0
O=C1CNC(=O)/C1=C\N1CCN(C(c2ccccc2)c2ccccc2)CC1 | -11.8 | 24.9 | -5.5 | 0.9 | -26.3 | 42.7*
CCOc1ccc(S(=O)(=O)N(CC)CC(=O)NCc2cccnc2)cc1C | -22.5 | 17.3 | -7.9 | 1.3 | 6.1 | -12.8
CCOC(=O)C1=C(C)S/C(=C\N(C)C)C1=O | 3.4 | 7.8 | 8.3 | 0.1 | 8.4 | -29.3
COc1ccc(C(NC(=O)C2CCN(CCOc3ccc(Cl)cc3Cl)CC2)c2cccs2)cc1 (centres undefined) | -10.2 | -1.6 | 0.0 | 0.5 | 4.7 | -8.9
Cc1cc(C)c2cc(CN(CCO)C(=O)Nc3ccc(F)cc3)c(=O)[nH]c2c1 | 25.8* | -7.0 | -1.7 | -0.4 | 2.4 | -4.8
CC(=O)NCCc1nc2cc(NC(=O)c3ccc([N+](=O)[O-])cc3)ccc2n1C | 8.6 | -29.9 | -4.4 | 0.0 | 9.1 | -7.3
Nc1nc(N)c2c(ccc3c2ccn3Cc2cccc([N+](=O)[O-])c2)n1 | 1.5 | 16.1 | -13.1 | 0.8 | -30.7 | 42.7*
COc1ccc(CN(C)C(=O)c2cc(-c3ccccc3)nc3ccc(C)cc23)c(OC)c1 | -10.6 | 11.7 | -3.4 | 5.1 | -16.9 | 37.2*
COc1ccccc1N1CCN(C(=O)CC(NC(=O)c2ccccc2Cl)c2ccccc2)CC1 (centres undefined) | -3.1 | 13.1 | -3.6 | 2.3 | 9.7 | -13.8
COc1ccc(CC(=O)Nc2cc(S(=O)(=O)N3CCCCC3)ccc2OC(C)C)cc1OC | -0.8 | -0.3 | -5.5 | 1.9 | -0.1 | -5.6
CCOC(=O)Nc1ccc2c(c1)N(C(=O)OC)c1ccccc1CC2 | -6.6 | 8.9 | -2.2 | 0.1 | 2.9 | -1.7
Cc1cc(C)c(S(=O)(=O)Nc2ccccc2-c2ccccc2)c(C)c1 | -22.0 | 44.2* | -14.5 | 0.5 | -2.4 | -4.2
CCCc1ncc(C(O)(c2ccccc2)c2ccccc2)n1C | -4.0 | 18.4 | -13.1 | 0.7 | -32.2 | 93.9*
CC(C)c1cc(CNC(=O)c2cc(COc3cncc(Cl)c3)on2)on1 | 10.5 | -12.2 | -2.3 | 15.5* | 6.8 | -3.7
O=c1[nH]c2c(oc3ccccc32)c(=O)n1Cc1ccccc1 | 1.3 | -0.4 | 1.0 | 0.0 | 4.2 | -10.7
CN(CCc1cn[nH]c1)Cc1nc(C(c2ccccc2)c2ccccc2)no1 | -5.8 | 17.8 | -13.8 | 0.7 | 6.2 | -3.2
COc1ccc(NS(=O)(=O)c2ccc(C)c(NC(=O)CNC(=O)c3ccco3)c2)cc1 | -7.1 | -1.4 | -0.5 | 1.4 | 6.8 | -4.1
CCN1CCN(CC2CC3C=CC2C3)CC1 (centres undefined) | -0.8 | -2.5 | -4.9 | 0.2 | -5.3 | 3.0
SMILES | CHO-K1 Ca antag | CHO-K1 Ca PAM | CHRM1 agonist | M1 ag parental | CHRM1 PAM | M1 antag
COc1ccc(C(=O)CN2C(=O)NC3(CCCCCC3)C2=O)c(OC)c1 | 0.6 | -21.8 | -3.8 | 0.5 | 1.9 | 7.2
Cc1sc2ncnc(N3CCC(C(=O)NNC(=O)COc4ccccc4Cl)CC3)c2c1C | 4.2 | -6.8 | 2.4 | 13.1 | -17.9 | 32.0*
CC1CCC2(CC1)NC(=O)N(CC(=O)Nc1ccc(F)cc1)C2=O (centres undefined) | 10.6 | -2.2 | -3.2 | 0.2 | 16.1 | -16.2
COc1ccc(C(CNc2ccc(S(=O)(=O)N3CCN(C)CC3)cc2[N+](=O)[O-])N(C)C)cc1 (centres undefined) | -4.0 | 4.6 | -5.8 | 1.2 | 3.9 | -5.3
Cc1ccc(Cn2c(O)c(N=O)c3ccccc32)cc1 | 19.3 | -13.6 | 19.6* | 2.4 | 8.7 | -5.2
OC[C@@H]1CN(Cc2ccc(-c3ccccc3)cc2)C[C@H](n2cnc3c(NCc4ccco4)ncnc32)O1 | 24.8* | -12.8 | 5.8 | 7.6 | 1.0 | 18.8
CC1(C)Cc2cccc(OCC(=O)Nc3cc(C(F)(F)F)ccc3N3CCOCC3)c2O1 | 30.3* | -9.0 | -3.4 | 0.3 | -11.9 | 24.8
N#CC1=C(N)Oc2cc(N)ccc2C1c1ccccc1Cl (centres undefined) | 4.7 | -3.0 | 0.0 | 2.5 | 15.6 | -21.3
Cc1cccc(Cn2c(N3CCN(C)CC3)nc3c2c(=O)[nH]c(=O)n3C)c1 | -2.3 | 17.9 | -2.5 | 9.1 | 7.3 | -3.8
CCNc1cc(O)ccc1C | 4.4 | -4.9 | -2.9 | -0.4 | 7.5 | -3.1
CCOC(=O)C1=CNS(=O)(=O)NC1CCc1ccccc1 (centres undefined) | -0.4 | 2.1 | -0.2 | -0.5 | 13.4 | -19.1
CC(C)=CCCC(C)CN(C)CCc1ccccn1 (centres undefined) | -3.3 | -6.6 | -8.2 | 0.3 | -18.9 | 41.7*
COc1ccc(Br)cc1C=NNS(=O)(=O)c1ccc(C)cc1 | 20.4 | -6.9 | 0.7 | 0.2 | -18.8 | 32.6*
Cc1ccc(C2N(c3ccccc3)C(=S)N3CCCN23)cc1 (centres undefined) | -3.7 | 3.0 | -6.9 | -0.2 | -24.6 | 85.0*
COc1ccc(N2CCN(C(=O)c3ccc(C)c(Cl)c3)CC2)cc1 | 29.5* | -2.6 | -3.8 | -0.1 | 6.5 | 4.2

Assay outcomes as filed in PubChem BioAssay.
